# A selection: hits, their analogues and other compounds. The true share with any hit is near 2.9%.
# ZTA counter: ZTA (EBV) inhibition in EBNA-1 counter-screen. AID 2234. actives 0.15% (n = 320,000). inhibition, % at 11 µM. ZTA-DNA binding, fluorescence polarization; in the data active = inhibition above about 33%
# EBNA-1 inh: EBNA-1 DNA-binding inhibitors, primary screen, biochemical, fluorescence polarization | inhibition, % at 14.8 µM | actives 0.34% (n = 300,000); in the data active = inhibition above about 28%
# pPAFAH inh: pPAFAH enzyme inhibitors, primary screen, biochemical, fluorescence polarization, human | Platelet-activating factor acetylhydrolase (Homo sapiens), Q13093 | actives 1.5% (n = 330,000) | AID 463082, 2010 | inhibition, % at 3.39 µM | recombinant pPAFAH, FP-rhodamine probe fluorescence polarization;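 active = inhibition above the mean inhibition across the screen plus 3 SD, cut at about 25% in these data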;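 also: inhibitors block binding of the rhodamine activity-based probe so polarization drops; 0% = enzyme with DMSO and 100% = wells lacking pPAFAH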
# PAFAH1B2 inh: PAFAH1B2 enzyme inhibitors, primary screen, biochemical, fluorescence polarization, human | Platelet-activating factor acetylhydrolase IB subunit alpha2 (Homo sapiens), P68402 | recombinant PAFAH1B2, FP-rhodamine activity probe | actives 1.2% (n = 340,000) | inhibition, % at 3.39 µM;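 active = inhibition above the mean of all tested compounds plus 3 SD, cut at about 24% in these data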;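 also: 0% = enzyme with DMSO and 100% = wells lacking PAFAH1B2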
# Target sequence (P68402 whole entry, looked up): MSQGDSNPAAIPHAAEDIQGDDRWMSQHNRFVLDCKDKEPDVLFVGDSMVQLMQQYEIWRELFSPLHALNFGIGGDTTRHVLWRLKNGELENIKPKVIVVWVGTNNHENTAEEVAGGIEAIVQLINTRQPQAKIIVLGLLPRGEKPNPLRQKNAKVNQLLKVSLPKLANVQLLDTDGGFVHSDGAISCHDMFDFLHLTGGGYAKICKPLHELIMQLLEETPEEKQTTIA
# PAFAH2 FP inh: PAFAH2 enzyme inhibitors, primary screen, biochemical, fluorescence polarization, human. recombinant PAFAH2, FP-rhodamine activity probe. actives 0.99% (n = 340,000). AID 492956, 2010. inhibition, % at 3.39 µM;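 active = inhibition above the mean over all tested compounds plus 3 SD, cut at about 30% in these data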;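 also: inhibitors block probe labeling of enzyme so polarization drops; 0% = enzyme with DMSO and 100% = wells lacking PAFAH2 protein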
# PAFAH1B3 inh: PAFAH1B3 enzyme inhibitors, primary screen, biochemical, fluorescence polarization, human. Platelet-activating factor acetylhydrolase IB subunit alpha1 (Homo sapiens), Q15102. recombinant PAFAH1B3, FP-rhodamine probe. AID 492972, 2010. inhibition, % at 3.39 µM. actives 0.28% (n = 340,000);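 active = inhibition above the screen-wide average of all tested compounds plus 3 SD, cut at about 25% in these data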;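 also: 0% = enzyme with DMSO only and 100% = wells lacking PAFAH1B3 protein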
# Target sequence (Q15102 whole entry, looked up): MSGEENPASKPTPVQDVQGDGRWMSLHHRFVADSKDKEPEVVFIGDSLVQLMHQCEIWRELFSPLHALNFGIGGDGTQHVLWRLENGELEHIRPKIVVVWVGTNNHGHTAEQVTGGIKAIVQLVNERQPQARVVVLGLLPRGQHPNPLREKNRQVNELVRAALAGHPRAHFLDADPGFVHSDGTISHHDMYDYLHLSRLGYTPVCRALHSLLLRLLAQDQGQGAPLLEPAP
# PAFAH2 confirm: PAFAH2 enzyme inhibitors, confirmation, biochemical, fluorescence polarization, human | shares compounds with PAFAH2 FP inh | recombinant PAFAH2, FP-rhodamine activity probe | inhibition, % at 3.39 µM | actives 65% (n = 2,300);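 active = mean inhibition over three repeats above a set limit taken from the earlier primary screen, cut at about 30% in these data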;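 also: inhibitor blocks binding of rhodamine activity probe so polarization falls; 0% = enzyme with DMSO and 100% = wells lacking PAFAH2 protein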
# * marks the source's active call; other numbers are inactive results; . = not tested or not shown.
SMILES,ZTA counter,EBNA-1 inh,pPAFAH inh,PAFAH1B2 inh,PAFAH2 FP inh,PAFAH1B3 inh,PAFAH2 confirm
Cc1sc2nc(-c3ccc(Br)cc3)oc(=O)c2c1C,-9,-8,-2,7,49*,9,36*
Cc1ccc(S(=O)(=O)NCC(=O)NCCc2c[nH]c3ccccc23)cc1C,4,6,3,3,5,0,.
COc1cc(/C=C/C(=O)OCC(=O)Nc2cc(S(=O)(=O)N3CCCC3)ccc2Cl)cc(OC)c1OC,.,.,8,0,31*,6,26
Nc1ncnc2c1cnn2C1CCCCC1,18,-14,1,0,-1,2,.
COCCNc1nnc(SCC(=O)NNC(=O)c2ccc([N+](=O)[O-])cc2)s1,10,5,1,1,2,5,.
COc1cccc(-c2nc3ccc(O)cc3c(=O)o2)c1,-1,-9,-4,5,72*,0,52*
Cc1ccc(CO/N=C/c2c(O)cc(C)oc2=O)cc1,-1,-5,-1,22,37*,4,12
CCOc1ccccc1C(=O)OCC(=O)Nc1ccc(N2CCCCC2)cc1,-3,-6,22,4,36*,-5,28
COc1ccccc1/C=C/C(=O)OCC(=O)Nc1ccc2c(c1)OCCO2,3,.,16,-1,80*,5,78*
Cc1cccc(CSc2nc3c(c(=O)[nH]2)CCC3)c1,6,9,20,0,14,-5,.
COc1ccc(CN(CC(=O)NCc2ccc(F)cc2)C(=O)CCC(=O)Nc2cc(C)ccn2)cc1,0,-2,13,6,-8,-2,.
CC(=O)c1ccc(NC(=O)c2ccc(NC(=O)CCS(=O)(=O)c3cccs3)cc2)cc1,0,0,1,0,72*,0,58*
O=C(COC(=O)c1ccc(F)cc1F)Nc1ccc(Cl)cn1,-9,.,14,3,39*,6,31*
Cc1ccc(Cl)cc1NC(=O)COC(=O)CC1CCCCC1,-10,.,13,11,31*,6,22
O=C(COC(=O)C12CC3CC(CC(O)(C3)C1)C2)Nc1ccc(Cl)c(S(=O)(=O)N2CCOCC2)c1,.,.,4,4,48*,12,24
CCc1nnc(NS(=O)(=O)c2ccc(NC(=O)c3cccc(OC)c3)cc2)s1,1,11,-5,2,-2,7,.
CCOC(=O)C(C)Sc1nc(=O)n2ccccc2n1 (centres undefined),2,2,0,4,7,10,.
CC(C)c1ccc(O)c(NC(=S)NC(=O)c2ccc3c(c2)OCO3)c1,-15,-1,7,6,30*,0,21
CC(C)CCN1CCNC(=O)C1CC(=O)N(C)CCCN1CCOCC1 (centres undefined),-6,-6,-3,0,0,-5,.
CN(C)c1ccc(NC(=O)COC(=O)c2ccc3c(c2)OCO3)cc1,.,.,11,-2,32*,-1,27
CC(=O)c1c(C)[nH]c(C(=O)OCC(=O)Nc2ccccc2Cl)c1C,-27,-6,-4,1,33*,10,20
O=C(COC(=O)/C=C/c1ccco1)Nc1ncc(Cl)cc1Cl,0,9,11,2,47*,6,27
CC(C)(C)OC(=O)CNC(=O)c1[nH]cnc1C(=O)NC1CCN(C(=O)OC(C)(C)C)CC1,-5,-4,2,0,-1,1,.
Cc1cc(CNC(=O)COC(=O)Cn2[nH]c(=O)c3ccccc3c2=O)cc(C)c1O,11,-9,-5,3,0,4,.
COc1ccccc1/C=C/C(=O)OCC(=O)NC1CC1,.,.,.,3,64*,8,64*
SMILES,ZTA counter,EBNA-1 inh,pPAFAH inh,PAFAH1B2 inh,PAFAH2 FP inh,PAFAH1B3 inh,PAFAH2 confirm
O=C(COC(=O)c1cccs1)Nc1cccc(S(=O)(=O)N2CCOCC2)c1,12,11,3,-3,64*,4,63*
NC(=O)c1ccc(NC(=O)COC(=O)CCSc2ccccc2)cc1,-9,5,10,4,-6,1,.
COC(=O)c1ccccc1NC(=O)CN1C(=O)NC2(CCCCCCC2)C1=O,21,.,-4,3,85*,0,6
Cc1cccc(NC(=O)Cc2nc(-c3c[nH]c(C(=O)N4CCCC4)c3)cs2)c1,.,.,.,-2,35*,0,12
O=C(COC(=O)/C=C/c1ccccc1)Nc1ccc(Cl)cn1,2,1,3,4,29,3,.
COc1ccc(CCNC(=O)COC(=O)c2sc(C)nc2C)cc1,-1,.,8,1,23,0,.
COc1cccc(CNCCc2c[nH]c3ccccc23)c1OCc1ccc(F)cc1,-4,6,4,7,0,6,.
O=C(COC(=O)c1ccc(F)cc1)NCc1ccc(F)cc1,6,.,5,-1,31*,-4,18
CC(C)CCNC(=O)C(CC(C)C)N(Cc1ccc2c(c1)OCO2)C(=O)c1snc(C(N)=O)c1N (centres undefined),-3,1,-2,1,5,8,.
O=C(NC(=S)Nc1ccccc1Br)c1ccc2c(c1)OCO2,8,12,2,-3,5,9,.
O=C(COC(=O)/C=C/c1ccccc1[N+](=O)[O-])NCC(F)(F)F,6,0,16,-3,30*,4,16
N#Cc1ccc(Cl)cc1NC(=O)COC(=O)c1ccc2c(c1)OCCO2,6,-6,10,-5,66*,1,68*
O=C(Cn1cnc([N+](=O)[O-])n1)c1ccccc1,.,.,.,-3,1,9,.
O=C(COC(=O)C1CC1)Nc1ccc(OC(F)F)cc1,-5,6,13,1,55*,9,46*
O=C(CC1SC(=NCCc2ccccc2)N(/N=C/c2cccs2)C1=O)Nc1ccc(Cl)cc1 (centres undefined),1,13,-21,-5,-19,-9,.
CCc1cccc(N(C(=O)c2csnn2)C(C(=O)NC(C)(C)C)c2ccncc2)c1 (centres undefined),11,-12,-1,0,0,3,.
COc1ccc(-n2cc(-c3ccccc3)c3c(N4CCOCC4)ncnc32)cc1,-18,-15,17,3,5,12,.
CCNC(=O)COC(=O)/C=C/c1ccccc1[N+](=O)[O-],13,5,7,-1,11,3,.
O=C(OCc1cn(-c2ccc(Cl)cc2)nn1)c1ccccc1,-6,-3,10,5,69*,4,69*
O=C(COC(=O)/C=C/c1cccs1)Nc1cccc(S(=O)(=O)N2CCOCC2)c1,7,9,4,0,68*,0,56*
C/C(N)=C(/C#N)C(=O)COC(=O)CCS(=O)(=O)c1ccccc1,6,4,7,2,-3,15,.

# Screens: PubChem BioAssay, The Scripps Research Institute Molecular Screening Center
